Most compounds without a hit are left out; they make up all but 2.6% or so of the library.
Cruzain Triton – cruzain (T. cruzi) inhibition with detergent; 0.43% of 200,000 active; Potency, µM, for the others: max response, negative = inhibition, most hits filed as inhibitors; purified cruzain, Z-FR-AMC fluorescence, 0.01% Triton; P25779;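 further: plate controls were neutral wells for no effect and buffer without enzyme for full effect; nearly all actives have a fitted effect of over 40% in size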
Target sequence (P25779 123-467 limits assumed): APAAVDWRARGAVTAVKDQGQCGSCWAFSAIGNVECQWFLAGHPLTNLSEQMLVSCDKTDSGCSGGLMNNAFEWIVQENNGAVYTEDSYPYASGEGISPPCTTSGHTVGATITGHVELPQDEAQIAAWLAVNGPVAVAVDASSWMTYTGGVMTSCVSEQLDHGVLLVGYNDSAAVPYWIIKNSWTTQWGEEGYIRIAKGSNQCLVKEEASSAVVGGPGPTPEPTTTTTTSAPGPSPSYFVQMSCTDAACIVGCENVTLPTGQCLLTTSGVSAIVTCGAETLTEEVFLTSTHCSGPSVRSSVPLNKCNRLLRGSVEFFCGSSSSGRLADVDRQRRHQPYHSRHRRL
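Cruzain (1.5 nM) preincubated 15 min at RT with compound in 100 mM sodium acetate pH 5.5, 5 mM DTT, 0.01% Triton X-100. Reaction started with 2 uM Z-FR-AMC; AMC fluorescence (ex 360/em 450 nm) change over 60 s gave rate.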
Cruzain noTriton – inhibitors of Trypanosoma cruzi cruzain without detergent; P25779; purified cruzain, Z-FR-AMC fluorescence, no detergent; Potency, µM, inactives show max response, negative = inhibition, most hits filed as inhibitors; 2.3% of 200,000 active;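 further: plate controls were enzyme without inhibitor for no effect and buffer without enzyme for full effect; nearly all actives have a fitted effect of over 40% in size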
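Purified cruzain at 1.5 nM, pre-incubated 15 min with compound at room temperature in 100 mM sodium acetate pH 5.5, 5 mM DTT, 0.00005% Triton X-100. Reaction started with 2 uM Z-FR-AMC; AMC fluorescence increase over 60 s gives rate.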
* hit, by the source's call; ? = inconclusive; ! = not confirmed by another sample. The call rests on the fitted dose curve; in most records, active means well fitted curve in the direction sought with a large enough effect; inconclusive means small, poorly fitted or top-dose-only effect, or another doubt; inactive means no such curve, though single readings can be large; an effect the other way counts as inactive or inconclusive. Potency means the concentration at half of the fitted maximal effect.

SMILES	Cruzain Triton	Cruzain noTriton
COc1ccc(NC(=O)CN(c2ccc([N+](=O)[O-])cc2)S(=O)(=O)c2ccccc2)c(OC)c1	-4%	-5%
CCc1ccccc1NC(=O)c1cc(S(=O)(=O)N2CCC(C)CC2)cn1C	-5%	20%
Cc1cc(C)c(NC(=O)C(C)OC(=O)c2cc(Br)c(Br)s2)c(C)c1 (stereo unspecified)	-1%	25µM*
CCc1ccc2occ(CC(=O)Nc3c(C(=O)Nc4ccc(OC)cc4)oc4ccccc34)c2c1	-4%	-6%
O=C(COC(=O)Cc1c(F)cccc1Cl)NCCC1=CCCCC1	-3%	1%
Cc1cc(C(=O)CSc2nnnn2-c2ccccc2)c(C)n1CCc1ccccc1	1%	-9%
Cc1cc(C(=O)COC(=O)c2ccc(N)c([N+](=O)[O-])c2)c(C)n1-c1ccc2c(c1)OCO2	-2%	13µM*
Clc1cccc(/C=N/Nc2nc(Cl)nc3ccccc23)c1	-10%	?
COc1cc(/C=N/NC(=S)N/N=C/c2cc(OC)c(OC)c(OC)c2)cc(OC)c1OC	14µM*	?
Cc1ccc(S(=O)(=O)n2ccc(-c3cccc(OCc4c(F)cccc4Cl)c3)n2)cc1	5%	7.9µM*
O=C(Nc1ccccc1F)C1(c2ccccc2)CC1(Cl)Cl (stereo unspecified)	-5%	-9%
COc1ccccc1NC(=O)CN(c1ccc([N+](=O)[O-])cc1)S(=O)(=O)c1ccccc1	-7%	9%
COc1ccc2c(c1)[nH]c(=O)c1sc3ccccc3c12	-1%	?
O=C(NCc1ccccc1)c1ccc2nc(-c3ccco3)c(-c3ccco3)nc2c1	?	7.9µM*
CSc1nc2sc3c(c2c(=O)n1C)CCCC3	0%	1%
O=C(NCCCc1ccccc1)c1ccncc1	1%	-5%
COc1ccc(C(C)C)cc1S(=O)(=O)NCCc1c(C)[nH]c2c(Cl)cccc12	-8%	-9%
COc1ccc(-c2cc(-c3ccccc3)nc(SCC(=O)Nc3ccccc3C)c2C#N)cc1	-1%	-6%
C1CCN(c2nc(N3CCCCC3)nc(N3CCNCC3)n2)CC1	4%	6%
O=C(CCCc1ccc(-c2ccccc2F)cc1)Nc1ccc(O)cc1	-3%	?
NNC(=O)C1CC1c1ccccc1 (stereo unspecified)	2%	10%
Cc1c(N=C2NC(=O)/C(=C/c3cccc([N+](=O)[O-])c3)S2)c(=O)n(-c2ccccc2)n1C	-3%	12%
Cc1cccc(-n2c(=O)c3c(c4cc(C)ccc4n3C)n(C)c2=O)c1	0%	-3%
COC(CNc1cc(=O)oc2ccccc12)OC	4%	3%
Cc1cc2c(=O)n(Cc3ccco3)c(SCC(=O)c3ccc(Cl)s3)nc2s1	-8%	25µM*
SMILES	Cruzain Triton	Cruzain noTriton
O=C(NCc1ccc(Cl)cc1)c1cc(-c2ccc(F)cc2)on1	-2%	?
CC(C)CC(=O)N1CCN(C(=O)c2cccc(F)c2)CC1	3%	2%
CCOc1ccc(-c2nc3c(c(SCC(=O)N4CCCCC4)n2)Cc2ccccc2O3)cc1	0%	-6%
Cc1cc(NC(=O)CCN2C(=O)C3C4C=CC(C4)C3C2=O)c2ccccc2n1 (stereo unspecified)	1%	6%
CC(C)(C)CC(=O)NC(=S)NCCc1ccccc1	2%	-4%
Cc1cccc(C)c1NC(=O)CS(=O)(=O)c1nc(-c2ccc(Cl)cc2)cn1-c1ccccc1	?	-4%
Cc1cc(C)c2c(CC(=O)Nc3ccc(S(=O)(=O)N4CCCCC4)cc3)coc2c1	-7%	?
O=C(OCc1nc2ccccc2s1)[C@@H]1CCCN1S(=O)(=O)c1ccccc1F	-4%	13%
CC(C)c1cccc(OCCn2c(-c3ccc(Cl)cc3)nc3ccccc3c2=O)c1	-1%	-10%
Cc1nc2ccc(NC(=O)Cc3cccs3)cc2s1	0%	-5%
O=C(Nc1cc(-c2ccccc2F)nn1-c1ccccc1)c1ccccc1Br	0%	32µM*
COc1ccc(NS(=O)(=O)c2ccc(SC)cc2)cc1	-2%	-23%
O=c1oc2ccc(Cl)cc2cc1-c1nnc(Nc2cccc(C(F)(F)F)c2)s1	-1%	5µM*
COc1ccc(S(=O)(=O)c2c(Nc3ccc(C)cc3)sc(C(=O)c3ccc4c(c3)OCO4)c2N)cc1	-2%	3.2µM*
COC(=O)c1ccc(Oc2coc3cc(OCc4ccc([N+](=O)[O-])cc4)ccc3c2=O)cc1	-5%	10µM*
CN(C)c1ccc(CC(=O)c2nc3ccccc3s2)cc1	-4%	20µM*
O=C(Nc1ccc(Cl)c(Cl)c1)C1CC(=O)N(c2ccc(Br)cc2)C1 (stereo unspecified)	-9%	20µM*
O=C(CCN1Cc2ccccc2C1)c1ccc2c(c1)OCCO2	-25%	?
O=C(Nc1cnn(C23CC4CC(CC(C4)C2)C3)c1)c1cc(-c2ccccc2)on1	-7%	?
CC(=O)N1CCN=C1SCc1c(F)cccc1Cl	6%	-4%
O=C(/C=C/c1ccccc1)Nn1c(-c2cccs2)nc2ccccc2c1=O	-8%	?
Cc1cc(C(=O)CSc2n[nH]c(-c3ccccc3F)n2)c(C)n1Cc1cccs1	-8%	16µM*
Cc1cccc(/C=N/NC(=O)Cn2nccc2C)n1	-1%	1%
Cc1cccc(N2C(=O)CS(=O)(=O)C23C(=O)N(Cc2c(F)cccc2Cl)c2ccccc23)c1 (stereo unspecified)	-4%	3.2µM*
O=C(Nc1ccc(F)cc1F)c1ccc(COc2c(F)c(F)cc(F)c2F)o1	-10%	2%
SMILES	Cruzain Triton	Cruzain noTriton
CN(C)c1cccc(C(=O)OC(C(=O)Nc2ccc([N+](=O)[O-])cc2Br)c2ccccc2)c1 (stereo unspecified)	-2%	16µM*
Nc1nnc(SCCCC(=O)c2ccccc2)s1	0%	2%
COc1ccccc1NC(=O)CSc1nc(N)cc(N)n1	5%	-4%
COc1ccc(Br)c(/C=N/NC(=O)COc2ccc(-c3ccccc3)cc2)c1	-2%	20µM*
CCC(=O)N1CCc2cc(S(=O)(=O)NC(Cc3ccccc3)C(=O)NCc3cccc(OC)c3)ccc21 (stereo unspecified)	-1%	-1%
Cc1cc(NC(=O)CSc2ncnc3sc4c(c23)CCC(C)C4)no1 (stereo unspecified)	5%	5µM*
O=C(CSc1nc2c([nH]c3ccccc32)c(=O)n1-c1ccccc1)Nc1ccc(Cl)c(Cl)c1	-1%	13µM*
CC1CN(C(=O)c2ccc3c(c2)OCO3)CC(C)O1 (stereo unspecified)	3%	1%
CCOC(=O)c1c(-c2ccccc2)oc2ccc(N(C(C)=O)S(=O)(=O)c3cc(C)ccc3C)cc12	-3%	-10%
O=C(NCCc1ccccc1)c1ccc2nc(-c3ccco3)c(-c3ccco3)nc2c1	16µM*	?
CCOC(=O)C1=C(Cc2ccc(Cl)cc2)C(=O)c2ccccc2C1=O	-7%	16µM*
COc1ccccc1N1CCN(C(=O)c2nn(-c3ccccc3OC)c(=O)c3ccccc23)CC1	-2%	?
COC(=O)c1ccc(-n2c(C)cc(C(=O)COC(=O)CC3Sc4ccccc4NC3=O)c2C)cc1 (stereo unspecified)	-4%	25µM*
CCOC(=O)N1CCN(S(=O)(=O)c2ccc(F)c(C(=O)Nc3ccc(C(C)C)cc3)c2)CC1	-3%	?

Compound activity deposited in PubChem BioAssay by National Center for Advancing Translational Sciences (NCATS).
